Here are results for 6 compounds from PubChem BioAssay (NCATS).

The nature of experiment [1]: Cell Viability - HepG2 (AID 433; calls by dose curve;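 note: potency is the fitted concentration of half-maximal effect; potency for ATP loss meaning cytotoxicity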). The settings on record: qHTS. The gist of the method: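 Cytotoxicity is scored as loss of intracellular ATP in HepG2 cells exposed to compounds for 40 h. Concentration-response curves, normalized to DMSO and 100 uM tamoxifen, give AC50 values.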
A short description of experiment [2]: Cell Viability - MRC5 (AID 434; calls by dose curve;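 note: potency is the fitted concentration of half-maximal effect; potency reflects cytotoxicity seen as loss of intracellular ATP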). The settings on record: MRC5 lung fibroblast viability, qHTS. The gist of the method:
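MRC5 normal human lung fibroblasts, 1500 cells/well, exposed to compound for 40 hr at 37 C. Cellular ATP was read by CellTiter-Glo luminescence; data normalized to DMSO and 100 uM tamoxifen, with AC50 from Hill fits.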
Background: qHTS replaces the single test concentration by a dilution series.

The target in experiment [3] is Mitogen-activated protein kinase 10 (Mus musculus) (UniProt Q61831). Kind of experiment: JNK3 AlphaScreen Assay (AID 530; active = well fitted curve in either direction with a large enough effect, not every such curve was filed as active;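 note: kinase came from lysate of stimulated human HepG2 cells; signal reports phosphorylation of biotinylated GST-cJun 1-79 at Ser73 with 10 µM ATP; % is set by controls: 0 for no effect and ±100 for the full control effect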). The settings on record: JNK3 lysate, c-Jun phosphorylation; series mostly up to 57.1 µM. The gist of the method:
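qHTS format: compounds tested as titrations against IL-1beta/TNF-alpha-activated HepG2 lysate JNK3 with biotin-GST-cJun substrate and 10 uM ATP at room temperature. Loss of anti-phospho-cJun AlphaScreen signal indicates inhibition.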
In general terms: Bead proximity is the source of the signal in Alpha formats.

Experiment [4] in a line: Cell Viability - HUV-EC-C (AID 542). Note: % is set by controls: 0 for no effect and ±100 for the full control effect; nearly all actives have a fitted effect of over 35% in size. As to conditions: HUV-EC-C endothelial cell viability, qHTS; series mostly up to 92.2 µM. An outline of the steps: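 HUV-EC-C normal human vascular endothelial cells, 1000 cells/well, pre-incubated 5 hr at 37 °C, then exposed to compounds for 40 hr at 37 °C in complete medium. Viability measured as intracellular ATP by CellTiter-Glo luminescence; AC50 from Hill fits.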

The nature of experiment [5]: Cell Viability - SH-SY5Y (AID 544). Note: nearly all actives have a fitted effect of over 55% in size. The settings on record: SH-SY5Y neuroblastoma cell viability; viability change, negative = cytotoxic: at 92.2 µM (top of the series). An outline of the steps: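 Human neuroblastoma SH-SY5Y cells (1500/well) in complete medium were exposed to compounds for 40 hr at 37 °C; intracellular ATP was then quantified by CellTiter-Glo luminescence after 20 min at room temperature. AC50 came from Hill-equation concentration-response fits.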

A short description of experiment [6]: Cell Viability - Renal Proximal Tubule (AID 545). Note: nearly all actives have a fitted effect of over 40% in size. The settings on record: renal proximal tubule cells viability; at 91.7 µM (top of the series), primary cells of rat origin unless noted. An outline of the steps:
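Cytotoxicity is scored as a concentration-dependent drop in cellular ATP in primary rat renal proximal tubule cells exposed for 40 hr. AC50 derives from Hill modelling.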

Experiment [7] can be described thus: Cell Viability - Mesenchymal (AID 546).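 Note: cells exposed to compound for 40 hours before reading.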 As to conditions: mesenchymal cells viability, qHTS; series mostly up to 91.7 µM. An outline of the steps:
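Human kidney mesenchymal cells from normal renal glomeruli, 1000 cells/well, rested 5 hr at 37 °C, then treated 40 hr at 37 °C in complete medium. Cellular ATP read by CellTiter-Glo luminescence; AC50 from Hill-equation fits.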

Experiment [8] is described as follows: Cellular Toxicity (caspase-3) HUV-EC-C (AID 656). As to conditions: HUV-EC-C cells, caspase-3 activation (apoptosis), vehicle = 0, 100 µM tamoxifen = 100%; series mostly up to 92.2 µM. An outline of the steps:
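Read-out: luminescence proportional to caspase 3/7 activity, measured 20 min after adding Caspase-Glo 3/7 reagent. Cells (HUV-EC-C) had received compound for 16 hr at 37°C. Increases relative to DMSO and 100 uM tamoxifen gave concentration-response AC50 values.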

Experiment [9] is described as follows: Cellular Toxicity (caspase-3) SHSY5Y (AID 657). As to conditions: SH-SY5Y caspase-3 activation, DMSO zero, 10 µM staurosporine = 100%; series mostly up to 91.7 µM. The gist of the method: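 Cells plated and incubated 5 h at 37 °C, dosed over a concentration range, incubated 16 h, then given Caspase-Glo 3/7 reagent for 1 h at room temperature before luminescence reading. Staurosporine (10 uM) defined full stimulation.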

The nature of experiment [10]: Cellular Toxicity (caspase-3) MRC-5 (AID 659). The settings on record: MRC-5 cells, luminescence, normalized: DMSO 0%, 10 µM staurosporine 100%; series mostly up to 91.7 µM. The gist of the method: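 MRC-5 human normal lung fibroblasts, 1500 cells/well, treated 16 h at 37 °C in complete medium. Caspase 3/7 measured by Caspase-Glo luminescence after 1 h at room temperature. Normalized to DMSO and 10 uM staurosporine; AC50 from Hill fit.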

The nature of experiment [11]: Cellular Toxicity (caspase-3) Mesangial (AID 660).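 Note: cells exposed to compound for 16 h before the caspase read.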 As to conditions: mesangial cells, normalized: DMSO 0%, 100 µM tamoxifen 100%; series mostly up to 91.7 µM. An outline of the steps:
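Human renal glomerular mesangial cells (1000/well) were treated with compounds for 16 h at 37 °C in complete medium, then caspase 3/7 activity was read by Caspase-Glo luminescence. Data were normalized to DMSO and 100 uM tamoxifen; AC50 from Hill fits.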

Experiment [12] is described as follows: Cell Viability - LYMP1-002 - Assay at 16 hr (AID 948).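 Note: 0% = DMSO alone and full effect = 92 µM tetraoctylammonium bromide.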 The settings on record: LYMP1-002 lymphoblastoid cell viability; series mostly up to 92.2 µM. An outline of the steps: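 Acute cytotoxicity is scored as a concentration-dependent fall in intracellular ATP in a human lymphoblastoid line (LYMP1-002) after 16 hr compound exposure at 37 C, measured by luciferase luminescence.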

Experiment [13] can be described thus: MultiTox-Fluor Cytotoxicity Assay - LYMP1-003 - Dead Cells (AID 961).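 Note: 0% = DMSO and 100% = tetraoctylammonium bromide; nearly all actives have a fitted effect of over 70% in size.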 The settings on record: LYMP1-003 lymphoblastoid cells, dead-cell protease fluorescence; series mostly up to 92.2 µM. An outline of the steps:
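LYMP1-003 human lymphoblastoid cells (2500/well) exposed to compound 16 h at 37 C in complete medium; dead-cell protease read with bis-AAF-R110 fluorescence (Ex/Em 485/520) after 60 min at room temperature. Normalized to DMSO and 15 uM tetraoctylammonium bromide; AC50 from Hill fit.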

Experiment [14] can be described thus: Cell Viability - LYMP1-003 - Assay at 24 hr (AID 963).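 Note: plate controls were DMSO only for no effect and tetraoctylammonium bromide positive control for full effect.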 The settings on record: LYMP1-003 lymphoblastoid cell viability; series mostly up to 92.2 µM. The gist of the method: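 Human lymphoblastoid LYMP1-003 cells (2500/well) were rested 5 hr at 37 C, then exposed to compounds in complete medium for 24 hr at 37 C. Cellular ATP was quantified by CellTiter-Glo luminescence, and AC50 values came from Hill fits of concentration-response data.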

The nature of experiment [15]: Cell Viability - LYMP2-015 (AID 971).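 Note: 0% = DMSO only and full effect = 92 µM tetraoctylammonium bromide; nearly all actives have a fitted effect of over 55% in size.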 As to conditions: LYMP2-015 lymphoblastoid cell viability; series mostly up to 92.2 µM. An outline of the steps: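 Human lymphoblastoid cells (2500/well) in complete medium were preincubated 5 hr at 37 C, then compound-treated 24 hr at 37 C. Intracellular ATP was read by CellTiter-Glo luminescence after 30 min at room temperature; AC50 came from Hill-equation concentration-response fits.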

Experiment [16] in a line: Cell Viability - LYMP2-025 (AID 976).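 Note: plate controls were DMSO only for no effect and tetraoctylammonium bromide control for full effect.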 The settings on record: LYMP2-025 lymphoblastoid cell viability; series mostly up to 92.2 µM. An outline of the steps: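 Human lymphoblastoid LYMP2-025 cells (2500/well) were pre-incubated 5 hr at 37 C, then treated with compounds for 24 hr at 37 C in complete medium. Viability was read as intracellular ATP by CellTiter-Glo luminescence; AC50 from Hill fits.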

Experiment [17] can be described thus: qHTS Assay for Identification of Small Molecule Inducers of Hypoxia Response (AID 2120; active = well fitted curve in the direction sought with a large enough effect in the signal ratio, with a control signal flat, not every such curve was filed as active; the % refers to the signal ratio; note: 0% is about no effect). As to conditions: hypoxia response reporter cells, beta-lactamase ratio readout; series mostly up to 104 µM. The gist of the method: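 HRE-beta-lactamase reporter in CellSensor HRE-bla ME-180 cells, 2500 cells/well in Opti-MEM with 0.5% dialyzed FBS; compounds tested as titration series, 17 h at 37 degrees C. CCF4 substrate 2.5 h at room temperature; AC50 from 460/530 nm ratio.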

Experiment [18] can be described thus: qHTS assay for small molecule agonists of the antioxidant response element (ARE) signaling pathway measured by Nrf2-dependant transcriptional activity - cell viability counter screen (AID 720653; active = well fitted curve in the direction sought with a large enough effect in the repeat runs; an effect the other way counts as inactive or inconclusive; note: % is set by controls: 0 for no effect and ±100 for the full control effect). The settings on record: ARE-bla HepG2 viability, CellTiter-Glo ATP luminescence, 16 h; stronger effect = lower value. The gist of the method: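 ARE-bla HepG2 cells treated with compounds for 16 h at 37C; this counter screen measures viability as intracellular ATP by CellTiter-Glo luminescence after 30 min at room temperature.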

Experiment [19] can be described thus: qHTS assay for cell viability of HEK293 cells (AID 743288). Note: % is set by controls: 0 for no effect and ±100 for the full control effect; nearly all actives have a fitted effect of over 50% in size. The settings on record: ATP luminescence (CellTiter-Glo), 18 h; max response: stronger effect = lower value. The gist of the method: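 The Tox21 protocol used parental HEK293 cells treated for 18 h at 37 C with compounds delivered by pintool; ATP-coupled luminescence after 30 min at room temperature gave viability.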

The nature of experiment [20]: qHTS assay for cell viability of the p53RE-bla HCT-116 cell line (AID 743292). Note: % is set by controls: 0 for no effect and ±100 for the full control effect; nearly all actives have a fitted effect of over 55% in size. As to conditions: p53RE-bla HCT-116 viability, ATP luminescence, 16 h; series mostly up to 95 µM. An outline of the steps:
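In this qHTS counter-screen, metabolically competent p53RE-bla HCT-116 cells were counted via their ATP content. Compounds were applied for 16 h at 37 C and luciferase-coupled luminescence was measured.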

Values joined by “and” are separate entries in the source; they are usually repeats but may differ in a detail not shown here. Equal values may be shown once. A number with no mark means an inactive call. Results filed as inconclusive are left out. Active and inactive are the calls of the source. Unless noted, calls come from the whole dose curve; as a rule, active = well fitted curve in the direction sought with a large enough effect; inconclusive = small, poorly fitted or top-dose-only effect, or another doubt; inactive = no such curve, though single readings can be large; an effect the other way counts as inactive or inconclusive.

Consider `Cc1cccc(C#N)c1`, for which the Potency in experiment [1] and in [2] was > 92 µM each time. Further, the outcome in experiment [3], in [7], in [8], in [9], in [10] and in [11] was inactive. In addition, in [17], the outcome was inactive. For the same compound, the Potency entry in experiment [4], in experiment [5], in [12], in [13], in experiment [14] and in experiment [15] was “inactive” in each case. Also, the Potency result in experiment [16] and in experiment [20] was “inactive” throughout. Further, the activity change, negative = cytotoxicity in experiment [6] is -8.34%. The max response in experiment [18] is -8.19%; in [19], 0.442%.

With `Cc1cccc([N+](=O)[O-])c1`, the Potency in [1] and in experiment [2] was > 92 µM in each case. In addition, the result in [3], in experiment [7], in [8], in [9], in experiment [10] and in [11] was inactive. Besides, the result in [17] was inactive. The Potency result in experiment [4], in experiment [5], in experiment [12], in experiment [13], in experiment [14] and in [15] was “inactive” in each case. Moreover, the Potency result in experiment [16] and in [20] was “inactive” throughout. Moreover, in [6], the activity change, negative = cytotoxicity is -7.28%. The max response was -0.821% and -5.67% in experiment [18]; -6% and -15.6% in experiment [19].

For `OCC(Br)CBr` (stereo not given), the Potency in [1] and in experiment [2] was > 92 µM each time. The compound was classed as inactive in experiment [3], in experiment [7], in [8], in experiment [9], in experiment [10] and in experiment [11]. Besides, the outcome in [17] was inactive. The Potency result in experiment [4], in experiment [5], in experiment [12], in experiment [13], in [14] and in experiment [15] was “inactive” each time. In addition, the Potency entry in experiment [16] and in experiment [20] was “inactive” in each case. Also, in experiment [6], the activity change, negative = cytotoxicity is 0.652%. Further, the max response in experiment [18] was -0.194%; in [19], 6.86%.

As to `O=C=NC1CCCCC1`, the Potency in experiment [1] and in [2] was > 92 µM throughout. In addition, the compound was classed as inactive in [3], in [7], in experiment [8], in experiment [9], in experiment [10] and in [11]. For the same compound, the result in experiment [17] was inactive. Further, the Potency entry in experiment [4], in [5], in experiment [12], in experiment [13], in experiment [14] and in experiment [15] was “inactive” each time. For the same compound, the Potency result in experiment [16] and in experiment [20] was “inactive” each time. The activity change, negative = cytotoxicity in experiment [6] is -5.86% and -0.993%. The max response was 3.13% and -2.08% in experiment [18]; -2.8% and 0.863% in [19].

With `N#CCCCl`, the Potency in experiment [1] and in [2] was > 92 µM in each case. Also, the result in experiment [3], in [7], in [8], in [9], in experiment [10] and in experiment [11] was inactive. Moreover, the result in [17] was inactive. Besides, the Potency entry in experiment [4], in [5], in experiment [12], in experiment [13], in experiment [14] and in experiment [15] was “inactive” throughout. The Potency result in experiment [16] and in experiment [20] was “inactive” throughout. Also, in experiment [6], the activity change, negative = cytotoxicity is 1.51% and -5.91%. The max response in experiment [18] is 4.67% and 7.37%; in [19], -10.6% and 0.832%.

`Clc1nc(Cl)nc(Cl)n1`: the Potency in experiment [1] and in [2] was > 92 µM throughout. Also, the compound was classed as inactive in experiment [3], in experiment [7], in [8], in [9], in [10] and in experiment [11]. The outcome in [17] was inactive. Moreover, the Potency result in experiment [4], in [12], in experiment [13], in experiment [14], in experiment [15] and in experiment [16] was “inactive” throughout. Further, the Potency entry in experiment [20] is “inactive”. Further, the viability change, negative = cytotoxic in [5] is -96.5% (active). In experiment [6], the activity change, negative = cytotoxicity was -4.88%. Also, the max response in experiment [18] is -4.92% and -7.17%; in experiment [19], -10.6% and 4.47%.
